# CYP2C9 inh – inhibitors of human CYP2C9 | P11712 | CYP2C9 Supersomes, luciferin-H conversion, luminescence | inhibition, % at 5 µM | 20% of 96,000 active | AID 777;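 active = blocking of liver enzyme CYP2C9 beyond about 50% at 5 µM, limit read from the data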
# Cav3 T inh – human Cav3.2 channel inhibition, primary screen; 4% of 100,000 active; B-score at 10 µM; Cav3.2-expressing cells, Fluo-4 calcium fluorescence FDSS; active compounds read low; AID 449739;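 active = single-dose well whose peak fluorescence ratio is a statistical outlier from its plate by either plate-standardised score or position-corrected B-score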
# Target sequence (O95180 whole entry, looked up): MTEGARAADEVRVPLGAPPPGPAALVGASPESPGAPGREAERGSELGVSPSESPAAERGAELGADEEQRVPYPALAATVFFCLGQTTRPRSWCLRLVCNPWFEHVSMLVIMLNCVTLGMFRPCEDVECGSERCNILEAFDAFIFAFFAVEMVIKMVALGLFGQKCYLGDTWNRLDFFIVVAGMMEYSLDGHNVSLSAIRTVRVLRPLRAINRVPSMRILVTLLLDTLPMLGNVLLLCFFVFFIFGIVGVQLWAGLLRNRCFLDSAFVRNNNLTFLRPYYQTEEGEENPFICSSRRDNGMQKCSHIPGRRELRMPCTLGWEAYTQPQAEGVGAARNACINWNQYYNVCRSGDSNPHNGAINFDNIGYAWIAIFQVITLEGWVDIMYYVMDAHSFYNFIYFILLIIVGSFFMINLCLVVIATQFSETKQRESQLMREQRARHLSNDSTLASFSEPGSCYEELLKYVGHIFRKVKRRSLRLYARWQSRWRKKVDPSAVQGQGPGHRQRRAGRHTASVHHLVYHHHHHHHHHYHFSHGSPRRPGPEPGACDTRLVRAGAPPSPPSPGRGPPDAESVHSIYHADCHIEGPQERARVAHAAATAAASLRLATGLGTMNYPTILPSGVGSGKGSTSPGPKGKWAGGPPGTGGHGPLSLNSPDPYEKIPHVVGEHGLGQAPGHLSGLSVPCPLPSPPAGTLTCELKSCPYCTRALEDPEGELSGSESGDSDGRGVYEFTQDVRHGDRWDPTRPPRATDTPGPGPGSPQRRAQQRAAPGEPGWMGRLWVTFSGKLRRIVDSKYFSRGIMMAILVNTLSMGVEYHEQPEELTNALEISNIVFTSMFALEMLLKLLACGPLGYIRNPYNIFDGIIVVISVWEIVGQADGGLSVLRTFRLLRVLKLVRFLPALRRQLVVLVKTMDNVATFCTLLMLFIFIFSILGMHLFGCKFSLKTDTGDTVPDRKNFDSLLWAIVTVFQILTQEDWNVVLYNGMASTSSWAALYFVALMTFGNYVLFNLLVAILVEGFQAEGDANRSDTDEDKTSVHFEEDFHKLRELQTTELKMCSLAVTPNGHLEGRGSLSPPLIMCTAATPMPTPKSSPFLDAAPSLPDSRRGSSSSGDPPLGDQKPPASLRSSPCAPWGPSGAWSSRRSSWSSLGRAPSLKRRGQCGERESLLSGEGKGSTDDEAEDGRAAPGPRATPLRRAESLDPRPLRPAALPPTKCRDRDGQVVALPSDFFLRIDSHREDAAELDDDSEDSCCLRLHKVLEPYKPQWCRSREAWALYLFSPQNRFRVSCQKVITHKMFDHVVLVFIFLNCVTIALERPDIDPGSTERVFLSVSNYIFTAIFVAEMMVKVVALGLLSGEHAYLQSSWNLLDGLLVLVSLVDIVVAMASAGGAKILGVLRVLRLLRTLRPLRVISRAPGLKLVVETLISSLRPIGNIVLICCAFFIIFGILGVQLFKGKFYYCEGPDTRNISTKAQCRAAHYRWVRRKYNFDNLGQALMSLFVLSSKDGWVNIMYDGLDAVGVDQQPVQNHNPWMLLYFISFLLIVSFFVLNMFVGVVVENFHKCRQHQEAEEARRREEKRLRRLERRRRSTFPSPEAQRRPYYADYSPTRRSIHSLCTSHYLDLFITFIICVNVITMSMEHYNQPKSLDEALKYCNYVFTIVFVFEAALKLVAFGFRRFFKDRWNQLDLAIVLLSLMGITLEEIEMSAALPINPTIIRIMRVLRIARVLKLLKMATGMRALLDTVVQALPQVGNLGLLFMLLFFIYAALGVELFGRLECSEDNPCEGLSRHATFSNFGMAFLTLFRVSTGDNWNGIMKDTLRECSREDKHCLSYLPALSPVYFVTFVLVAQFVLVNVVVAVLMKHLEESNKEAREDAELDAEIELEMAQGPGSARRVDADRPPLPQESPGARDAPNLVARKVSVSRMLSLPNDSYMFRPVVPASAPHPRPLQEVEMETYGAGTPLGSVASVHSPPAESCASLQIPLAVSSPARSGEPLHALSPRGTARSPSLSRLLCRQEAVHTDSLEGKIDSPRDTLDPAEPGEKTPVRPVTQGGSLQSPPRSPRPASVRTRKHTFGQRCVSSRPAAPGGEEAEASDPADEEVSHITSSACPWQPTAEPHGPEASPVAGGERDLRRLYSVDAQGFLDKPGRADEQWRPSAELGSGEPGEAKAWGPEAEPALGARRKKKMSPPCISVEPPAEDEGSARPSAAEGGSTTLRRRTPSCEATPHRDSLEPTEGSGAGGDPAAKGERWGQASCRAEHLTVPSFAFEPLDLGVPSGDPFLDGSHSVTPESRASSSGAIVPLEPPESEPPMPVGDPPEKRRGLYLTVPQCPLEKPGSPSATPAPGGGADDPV
# CYP2C9 act – CYP2C9 (human) activation; 1.4% of 96,000 active; recombinant CYP2C9, luciferin-H conversion, luminescence; active compounds read high; factor 1 = untreated enzyme, 0 = blocked; P11712; activation factor at 5 µM; AID 1024;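 active = activation factor of 2 or more for CYP2C9 at a 5 µM dose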;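 also: 0 = sulfaphenazole-blocked wells and 1 = vehicle-only wells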
# CYP2C19 activ – increases human CYP2C19 enzyme activity | activation factor at 5 µM | P33261 | recombinant CYP2C19, luciferin-H EGE luminescence; active compounds read high; 0 = fully inhibited enzyme, 1 = untreated enzyme | 96,000 tested, under 10 active | AID 1025;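 active = activation factor of at least 2 at 5 µM in the primary screen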;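 also: 0 = wells with 2.5 mM tranylcypromine and 1 = vehicle-only wells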
# CYP2C19 inhib – blocks human cytochrome P450 2C19. CYP2C19 Supersomes, luciferin-H EGE luminescence, 30 min. inhibition, % at 5 µM. 21% of 96,000 active. AID 778;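 active = CYP2C19 inhibition above a set limit at 5 µM in the primary screen, cut at about 50% in these data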;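 also: plate controls were negative control wells for no effect and 2.5 mM tranylcypromine positive control for full effect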
# The depositor's hits bear a star; / = not tested or not shown. Sampled rows, rich in hits. Any-hit rate of the full collection: about 27%.
SMILES,CYP2C9 inh,Cav3 T inh,CYP2C9 act,CYP2C19 activ,CYP2C19 inhib
CCOc1ccc(-c2[nH]ncc2Oc2ccccc2OC)c(O)c1,98*,-0.46,0,0,99*
CSc1nsc(SC)c1NC(=O)Nc1ccccn1,45,-2.2,0.5,0.5,50
O=C(CN1CCCC1)Nc1ccccc1Cl,18,0.85,0.8,0.9,7
O=C(CCNS(=O)(=O)c1cccs1)NCc1ccco1,14,-0.034,0.9,0.9,14
O=C(OC(C(=O)NCc1cccs1)c1ccccc1Cl)c1ccco1 (stereo unspecified),91*,0.081,0.1,0.1,88*
CCC(C)Nc1nc2c(c(=O)n(C)c(=O)n2C)n1Cc1ccc(F)cc1 (stereo unspecified),49,0.27,0.5,0.8,24
CCOC(=O)c1cnc2c(C#N)c(C)nn2c1C,-4,-0.33,1,0.8,20
CC1CN(C(=O)c2cc3c(=O)n4ccccc4nc3s2)CC(C)O1 (stereo unspecified),17,-0.013,0.8,0.9,8
CCOC(=O)C1CCN(C(=O)CN(c2ccc(Cl)c(C(F)(F)F)c2)S(C)(=O)=O)CC1,-50,-1.2,1.5,0.7,25
CC(=O)C1=C(C)N(Cc2ccco2)C(=O)C1(NC(=O)C1CCCCC1)C(F)(F)F (stereo unspecified),27,0.76,0.7,1.1,-8
CCOc1ccc(OCC)c(NC(=O)C2CCCN2S(=O)(=O)c2cccc3cccnc23)c1 (stereo unspecified),-64,0.29,1.6,0.6,41
CC12CCC(c3c(CO)nn(-c4ccccc4)c31)C2(C)C (stereo unspecified),-16,0.63,1.2,0.4,59*
CCCOc1ccc(C(=O)CCNc2ccc(C)c(Cl)c2)cc1,20,0.11,0.8,0.4,60*
O=C(COC(=O)Cc1ccc(S(=O)(=O)N2CCOCC2)s1)Nc1ccc2c(c1)OCO2,21,1.9,0.8,0.9,8
N#CC1=C(N)S[C@@H](C(=O)c2ccc(F)cc2)[C@@H]1c1cccs1,/,-4.7*,/,/,/
CCN1CCN(Cc2nc3c(c(=O)n(C)c(=O)n3C)n2Cc2ccccc2Cl)CC1,-4,1.5,1,1,3
CC(C)Nc1nc(Oc2cccc(Cl)c2Cl)cc(C(F)(F)F)n1,30,/,0.7,0.3,71*
C=C(C)COc1ccc(-c2n[nH]c(C)c2-c2ccc(Br)cc2)c(O)c1,57*,0.022,0.4,0.9,11
Cc1ccc(NC(=O)C2CCCN2S(=O)(=O)c2cccc3cccnc23)cc1F (stereo unspecified),94*,-1.7,0.1,0.8,23
COc1ccc(OC)c(N2C(=O)CC(Cc3ccc(Cl)cc3)C2=O)c1 (stereo unspecified),/,-0.48,/,/,/
CCC(C)NS(=O)(=O)c1ccc(NC(C)=O)cc1 (stereo unspecified),/,0.95,/,/,/
Cc1ccc(C)c(NC(=S)NNC(=O)c2csc3c2CCCC3)c1,-14,-5.3*,1.1,0.5,50
C#CCOCCOCCOCCNc1nc(N2CCN(C(=O)C([C@@H](C)CC)n3cc(C(N)CO)nn3)CC2)nc(N2CCN(C(=O)C([C@@H](C)CC)n3cc(C(N)COC(=O)C(F)(F)F)nn3)CC2)n1 (stereo partly specified),/,0.51,/,/,/
COc1ccc(Cn2c(C)c(C)c(C#N)c2NC(=O)Nc2ccc(Cl)cc2)cc1,16,0.0019,0.8,1,-1
CCc1ccccc1N(CC)C(=O)CCc1nc(-c2ccc(C)cc2)no1,55*,-2.8,0.5,0.7,27
SMILES,CYP2C9 inh,Cav3 T inh,CYP2C9 act,CYP2C19 activ,CYP2C19 inhib
O=C(NNc1c2ccccc2nc2ccccc12)c1ccc(O)cc1O,71*,/,0.3,0.3,66*
O=C1CC(=C2c3ccccc3-c3ccccc32)C(=O)N1CCN1CCN(c2ccccc2)CC1,/,0.0062,/,/,/
COC(=O)c1ccccc1NC(=O)NCc1ccc2c(c1)OCO2,25,-1,0.8,0.5,52*
NCCc1nnc(SCc2c(F)cccc2Cl)o1,53*,0.79,0.5,0.4,62*
Cc1sc2nc(C3CCCCC3)nc(SCC(=O)N3CC(=O)Nc4ccccc43)c2c1C,86*,0.33,0.1,0.6,40
COc1ccc(C2SCC(=O)N2c2c(C)n(C)n(-c3ccccc3)c2=O)c(OC)c1 (stereo unspecified),14,-0.24,0.9,0.4,55*
CCOC(=O)Cc1c(C)c2ccc(N(CC)CC)cc2oc1=O,-112,/,2.1*,1,3
CSCC(=O)NS(=O)(=O)c1ccc(C)cc1,/,0.44,/,/,/
Cn1c(C(=O)Nc2ccccc2)cc2sccc21,17,-2.3,0.8,0.8,18
O=S(=O)(c1cccc(S(=O)(=O)N2CCOCC2)c1)N1CCCCC1,24,-0.16,0.8,0.6,41
CN(c1ccc(C(=O)N2CCN(Cc3ccc4c(c3)OCO4)CC2)cc1)S(=O)(=O)c1ccccc1,94*,-2.3,0.1,0.2,79*
O=C(CCC(=O)Nc1ccccc1)NNC(=O)c1cccs1,-2,0.6,1,1,-3
O=C(NCc1ccncc1)c1ccc(Cl)c(S(=O)(=O)N2CCOCC2)c1,82*,0.089,0.2,0.3,68*
Cc1cccc2cc(CN(Cc3cccs3)C3(c4nnnn4C4CCCC4)CCCC3)c(=O)[nH]c12,42,0.39,0.6,0.9,12
COc1ccc(CCNc2oc(Cc3cccc4ccccc34)nc2C#N)cc1OC,57*,-1.4,0.4,0.5,49
COc1ccc(NC(=O)CCC2CCCC2)cc1OC,28,0.098,0.7,0.1,95*
Cc1ccc(N(C(=O)CCC(=O)Nc2cc(C)on2)C(C(=O)NC2CCCC2)c2ccncc2)cc1 (stereo unspecified),69*,0.6,0.3,0.4,64*
CCN(CC)C(=O)CSc1nc2c(sc(=S)n2-c2ccccc2)c(=O)n1Cc1ccco1,67*,-6.6*,0.3,0.5,49
O=c1c(-c2ccnn2-c2cccc(Cl)c2)cnc2n1CCS2,46,1.3,0.5,0.1,91*
N#C/C(=C\c1cn(-c2ccccc2)nc1-c1cccnc1)c1nnc2n1CCCCC2,93*,1,0.1,0.4,59*
O=c1c2ccccc2nc2n1C(CSCc1ccc(Cl)cc1)CS2 (stereo unspecified),29,/,0.7,0.2,75*
CC(C)C[C@H](NC(=O)c1[nH]cnc1C(=O)N[C@@H](C)C(=O)OC(C)(C)C)C(=O)OC(C)(C)C,/,0.00045,/,/,/
COC(C[C@H]1O[C@H]1C(=O)COCc1ccccc1)OC,/,0.25,/,/,/
CC(C)(C)OC(=O)N1CC=C2C(C#N)=C(N)C(C#N)(C#N)C(c3cccs3)C2C1 (stereo unspecified),60*,-2.3,0.4,0.6,39
CCC(=O)Nc1cccc(NC(=O)COc2ccc(OC)cc2)c1,-51,0.21,1.5,0.6,36
SMILES,CYP2C9 inh,Cav3 T inh,CYP2C9 act,CYP2C19 activ,CYP2C19 inhib
O=C(C1CC1)N1CCN=C1SCc1cccc(C(F)(F)F)c1,70*,-1.6,0.3,0,95*
COc1ccc(CNC(=O)C(OC(=O)c2ccco2)c2ccc(OC)cc2)cc1 (stereo unspecified),/,-0.24,/,/,/
COc1cccc(OCC(=O)Nc2ccc(OC)c(OC)c2)c1,13,0.69,0.9,0.5,51*
CCOC(=O)CC(=O)CSc1nc(N)c(C#N)c(-c2ccc(Cl)cc2)c1C#N,62*,0.53,0.4,0.2,84*
COc1ccc(OC)c(C(C)NC=O)c1 (stereo unspecified),-9,-0.55,1.1,1,-4
CSC1=NCCN1C(=O)Cc1cccs1,-2,0.29,1,1,2
Cc1ccc(OCCNC(=O)C2CC(=O)N(c3ccc(C)cc3)C2)cc1 (stereo unspecified),5,-2.2,0.9,0.6,37
